# Screening results as filed in PubChem BioAssay.
# The list is not random: actives were taken first. Their share in the collection is about 8.3%.
# HCV inh = inhibitors of hepatitis C virus infection. Huh7.5.1 HCVcc-Cre infection, luciferase reporter, 44 h. Potency, µM (titrated, usually from 41.8 µM), without a hit: at the top dose activity change, negative = inhibition, most hits filed as inhibitors. 3.4% of 340,000 active; further: potency means the concentration at half of the fitted maximal effect
#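 Reporter virus HCVcc-Cre (~0.5 moi) infects cells exposed to compound; seeding density 1,000 cells/well with 4 h settling beforehand. Luminescence, 15 sec read, taken 44 h post-infection following a 15 min RT substrate incubation.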
# FBPA Giardia inh = inhibitors of Giardia lamblia fructose-1,6-bisphosphate aldolase | A8B2U2 | purified Giardia FBPA | Potency, µM (series often up to 59.6 µM), for inactives: at the top dose activity, negative = inhibition, hits mostly inhibitors | 0.71% of 290,000 active | AID 2451; further: potency means the concentration at half of the fitted maximal effect; nearly all actives have a fitted effect of over 55% in size
# Target sequence (A8B2U2 whole entry, looked up): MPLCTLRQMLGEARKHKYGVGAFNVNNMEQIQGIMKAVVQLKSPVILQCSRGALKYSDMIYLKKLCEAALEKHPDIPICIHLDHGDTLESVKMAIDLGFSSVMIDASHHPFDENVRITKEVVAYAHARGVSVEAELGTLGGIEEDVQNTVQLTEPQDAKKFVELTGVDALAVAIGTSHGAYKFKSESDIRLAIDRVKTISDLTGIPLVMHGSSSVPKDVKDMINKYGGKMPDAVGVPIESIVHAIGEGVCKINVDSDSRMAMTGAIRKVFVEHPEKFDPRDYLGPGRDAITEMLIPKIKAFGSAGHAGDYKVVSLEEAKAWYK
#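 Giardia FBPA (40 nM reagent) was preincubated 10 min at RT with compound (up to 57.5 uM final), then substrate plus GAPDH/TPI/NAD/arsenate coupling system with diaphorase/resazurin was added; resorufin fluorescence (525/598 nm) was read after 20 min.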
# Lassa entry inh = inhibitors of Lassa virus binding or cell entry | Lassa virus pseudotype entry inhibition, cell reporter | Potency, µM (series often up to 37.9 µM), for inactives: at the highest dose activity change, negative = inhibition, usual class: inhibitors | 1.2% of 300,000 active; calls by dose curve; tested in HEK293 cells; further: potency means the concentration at half of the fitted maximal effect; nearly all actives have a fitted effect of over 50% in size
# FMDV inh = blocks foot and mouth disease virus; FMDV antiviral cell-based qHTS; Potency, µM (doses to about 57.9 µM), for the others: at the highest dose activity change, negative = inhibition, most hits filed as inhibitors; 1.2% of 410,000 active; calls by dose curve; tested in HEK293T cells; further: read-out not given here; potency means the concentration at half of the fitted maximal effect; nearly all actives have a fitted effect of over 45% in size
# MARV entry inh = Marburg virus entry inhibition; Marburg virus pseudotyped entry inhibition, cell reporter; Potency, µM (titrated, usually from 37.8 µM), inactives show at the top dose activity change, negative = inhibition, usual class: inhibitors; 1.8% of 300,000 active; AID 540276; calls by dose curve; tested in HEK293 cells; further: potency means the concentration at half of the fitted maximal effect
# HCMV inh = blocks human cytomegalovirus replication; activity change, negative = inhibition, % at 57.5 µM; AID 1259415; 4.5% of 410,000 active; HFF cells, HCMV-luciferase reporter, 72 h; active compounds read low; in the data active means activity change below about -60%; inconclusive means no clear call, values can overlap the other calls; inactive means above about -39%
#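 After 16 h attachment at 37C, HFF cells received test compound and HCMV-luciferase (1 PFU/cell); reporter luminescence read 72 h later, data normalized against buffer-only and known inhibitor Salinomycin.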
# Active calls of the source: *; ? = inconclusive; nt = no result given; + = active, no number; ! = not active in a repeat; [ ] = remark or other dose. Unless noted, the call rests on the fitted dose curve; in most records, active means well fitted curve in the direction sought with a large enough effect; inconclusive means small, poorly fitted or top-dose-only effect, or another doubt; inactive means no such curve, though single readings can be large; an effect the other way counts as inactive or inconclusive. On the % scale 0 is the no-effect control and ±100 the full control effect.
SMILES,HCV inh,FBPA Giardia inh,Lassa entry inh,FMDV inh,MARV entry inh,HCMV inh
Cc1cccc(COC[C@H](Cc2ccccc2)N2CCN(C(=O)c3cccc(Cl)c3)CCC2=O)c1,nt,-0.9%,nt,-17.0%,nt,5.2
CCC12CN3CC(CC)(CN(C1)C3c1cc(Br)ccc1OC)C2=O (centres undefined),nt,nt,14.8%[46.1 µM],-14.4%,-2.9%[46.1 µM],-0.5
Cc1ccc(OCC(=O)Nc2cccc(-c3nc4ccccc4s3)c2)cc1,nt,nt,12.9%[46.1 µM],21.2%,27.1%[46.1 µM],64.1
CC/C(C)=N/NC(=O)c1[nH]c2ccc(C)cc2c1-c1ccccc1,0.7%,-0.3%,?,-14.2%,?,-3.3
Fc1ccc2cc(C3=CCCCC3)ncc2c1,nt,nt,nt,nt,nt,-94.7*
COC(=O)C1CCN(S(=O)(=O)c2c[nH]c(=O)[nH]c2=O)CC1,nt,nt,nt,-17.1%,nt,6.8
COC(=O)C(Cc1ccccc1)N1CCS(=O)(=O)CC1 (centres undefined),-6.2%,0.7%,7.9%,-3.8%,16.6%[46.1 µM],-69.5*
CC1CCN(S(=O)(=O)c2ccc3c(c2)oc(=O)n3CC(=O)N2CCCCC2)CC1,nt,nt,-10.6%[46.1 µM],-2.8%,4.2%[46.1 µM],5.0
O=C(c1ccccc1)[C@@H]1O[C@H]1c1ccc(-c2ccccc2)cc1,nt,2.7%,nt,29.3%,nt,nt
COc1ccc(OC)c(NC(=O)C2=C(C)C(=O)OC23CCCCCC3)c1,nt,nt,5.6%[46.1 µM],-19.2%,nt,-18.7
O=C(CSc1nc(-c2ccco2)cc(C(F)(F)F)n1)Nc1ccc2c(c1)OCO2,3.55µM*,11.8%,-9.4%,?,-10.7%,?
Cc1ccc2scc(N3CCCCC3C)c(=O)c2c1 (centres undefined),nt,nt,13.0%[46.1 µM],-26.6%,nt,7.5
CCS(=O)(=O)c1oc(-c2ccc(F)cc2)nc1S(=O)(=O)c1ccccc1,nt,nt,?,17.8µM*,?,-99.0*
COc1ccccc1N1CCN(C(=O)c2ccc3nc(-c4ccco4)c(-c4ccco4)nc3c2)CC1,11.2µM*!,0.8%,?,?,20.6µM*,-7.8
COc1ccc(C(C)NC(=S)NC2CCCC2)cc1OC (centres undefined),12.7%,-0.1%,-15.4%,-9.4%,-4.2%,-32.8
CO[C@@H]1COC(=O)C/C=C\[C@@H](C)COC(=O)[C@H](Cc2ccccc2)NC(=O)C/C=C\[C@H]1C,nt,-0.1%[12.9 µM],nt,nt,nt,nt
Cc1cc(C)cc(-n2cc(C(=O)O)c(=O)cc2C)c1,11.4%,-10.3%,10.3%[46.1 µM],-15.3%,?,-80.4*
O=C(Nc1nc(-c2ccco2)c(-c2ccco2)s1)c1ccc(F)cc1F,?,nt,17.9%,20.1%,16.5%,18.8
Cc1cc2ccccc2nc1SCC(=O)N1CCCC1,1µM*,10.5%,-0.3%,-1.9%,10.1%,-20.2
COc1ccc(-c2coc3cc(O)cc(O)c3c2=O)cc1,-0.3%[8.37 µM],3.9%,?,13.1%,?,5.6
CN(Cc1ccccc1)[C@@H]1CC[C@@]23CCCN2C(=O)CCC[C@H]3[C@H]1Cc1ccccc1,nt,nt,nt,nt,nt,30.1
O=C(c1ccccc1)N1CCC(c2nc3c(nnn3Cc3ccccc3Cl)c(=O)[nH]2)CC1,15.6%,-3.1%,?,nt,-14.8%,15.9
Cc1ccc(S(=O)(=O)N2CCOCC2)cc1C(=O)N1CCCC1,?,-2.3%,2.2%[46.1 µM],16.4%,-4.6%[46.1 µM],-26.4
C=C(C)COc1ccc(-c2n[nH]c(C)c2-c2ccc(OC)cc2)c(O)c1,?,-18.1%,?,25.1µM*,?,-106.2*
CCCCOc1ccc(C(=O)C(CN2CCOCC2)c2ccccc2)cc1 (centres undefined),?,-11.3%,?,17.8µM*,?,-106.8*
SMILES,HCV inh,FBPA Giardia inh,Lassa entry inh,FMDV inh,MARV entry inh,HCMV inh
COCCNc1ccc(-c2nc(-c3ccccn3)no2)cc1[N+](=O)[O-],nt,nt,-13.7%[46.1 µM],-10.1%,9.4%[46.1 µM],106.8
Cc1ccc(/C=N/Nc2nc(C(C)(C)C)cs2)o1,?,?,0.0%,12.8%,-18.9%,0.0
Cc1cc(NC(=O)CCS(=O)(=O)c2nc(-c3ccccc3)cc(C(F)(F)F)n2)no1,10µM*,1.7%,?,25.1µM*,?,-104.2*
Cc1nc(N)sc1C(=O)N/N=C/c1c[nH]c2ccccc12,-21.5%,-13.6%,9.8%,nt,2.91µM*,61.8
O=C1c2cccnc2-c2ncccc21,15.4%,0.5%,3.1%,1.3%,2.3%,-23.7
COCCNc1ccnc(-c2ccccc2CN(C)C)n1,nt,-1.7%,nt,-9.9%,nt,nt
Cc1ccc(/C=N/Nc2nc3ccccc3s2)o1,-2.2%,0.9%,3.16µM*,-39.3%,?,-15.1
C=CCn1c(O)c(C(C)=Nc2ccc3c(c2)CCC3)c(=O)[nH]c1=O,12.7%,-3.2%,-27.7%,-28.3%,14.1%[14.2 µM],68.2
COCCCN1C(=O)C(=O)/C(=C(/O)c2ccc(OC)cc2)C1c1cccc(OC)c1 (centres undefined),12.8%,-8.9%,11.9%,-5.4%,-0.7%,-102.3*
O=C(O)CN1C(=O)/C(=C/c2ccc(SCc3ccccc3)o2)SC1=S,27.0%,19.9µM*,nt,-19.5%,nt,10.2
Cc1cc(C([O-])=C(C(=S)Nc2ccc(F)cc2)[n+]2ccccc2)c(C)n1-c1ccc(F)cc1,nt,nt,-13.9%,-8.2%,-20.2%,-37.7
CC#C[C@]1(O)CC[C@H]2[C@@H]3CCC4=CC(=O)CCC4=C3[C@@H](c3ccc(N(C)C)cc3)C[C@@]21C,35.5µM*!,-10.6%,8.2µM*!,-22.5%,10µM*!,113.7
C=C(C)C(=O)OCC(O)COc1ccc(C(C)(C)c2ccc(OCC(O)COC(=O)C(=C)C)cc2)cc1 (centres undefined),-0.9%,nt,nt,39.8µM*,nt,36.2
CCc1ccc(NC(=O)c2cnc(N3CCN(c4ccccn4)CC3)c3ccccc23)cc1,4.47µM*,-2.9%,?,11.2µM*,?,-19.2
CCN(CC)CCNc1nc(SC)nc2sc3c(c12)CCN(C)C3,?,-16.6%,?,-5.9%,7.08µM*,-20.4
COc1ccc(-n2nc([N+](=O)[O-])c(=NC3CCN(Cc4ccccc4)CC3)n2O)cc1,?,-7.1%,-0.6%[46.1 µM],28.7%,?,-62.6*
COc1ccccc1N1CCN(C(=O)c2oc3ccccc3c2C)CC1,?,-3.2%,?,5.5%,?,26.1
C=C1C(=O)OC2CC3(C)OC3CCC(C)=CC(OC(C)=O)C12 (centres undefined),?,nt,?,35.5µM*,?,0.0
O=c1oc2ccccc2n1CCCOc1ccccc1Cl,nt,nt,?,58.2%,8.0%[46.1 µM],71.9
